This passage reports binding signal results from article PMC7862700, “An all-to-all approach to the identification of sequence-specific readers for epigenetic DNA modifications on cytosine”.

Assay in all cases: DAPPL (digital affinity profiling via proximity ligation, sequencing); 10 mM Tris-HCl pH 7.5, 50 mM NaCl, 1 mM DTT, 4% glycerol, room temperature, 30 min; GST-TFs on glutathione beads, 16-mer random dsDNA library, 0.1% formaldehyde crosslink after washing; high values mean tight binding
Details in all cases: protein: recombinant; tags: N-terminal GST; dsDNA, one strand shown

One assay concerns the target T1, GABPA (Homo sapiens, UniProt Q06546 1-454).
T1 sequence: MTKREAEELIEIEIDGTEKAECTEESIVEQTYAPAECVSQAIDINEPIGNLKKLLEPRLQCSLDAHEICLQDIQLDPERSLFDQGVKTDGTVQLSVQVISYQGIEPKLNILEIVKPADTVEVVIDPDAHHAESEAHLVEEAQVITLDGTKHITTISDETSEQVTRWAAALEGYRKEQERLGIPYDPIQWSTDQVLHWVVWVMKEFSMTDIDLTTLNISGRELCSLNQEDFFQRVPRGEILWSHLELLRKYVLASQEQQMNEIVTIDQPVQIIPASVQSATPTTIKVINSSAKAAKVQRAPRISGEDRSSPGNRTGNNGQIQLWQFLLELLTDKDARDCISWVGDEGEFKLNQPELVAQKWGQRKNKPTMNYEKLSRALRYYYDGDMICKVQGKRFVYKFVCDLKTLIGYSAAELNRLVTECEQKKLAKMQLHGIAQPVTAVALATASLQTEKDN
The method in brief:
(§1)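 Each value of binding signal is a hexamer's read frequency for a factor divided by the same hexamer's frequency in the tag-only sample. Barcoded, bead-captured GST fusions of human transcription factors made in yeast were pooled with that sample and incubated with 200 nmole of a random double-stranded 16-mer DNA library in Tris/NaCl/DTT/glycerol buffer at room temperature for 30 min. Washing, 0.1% formaldehyde crosslinking, proximity ligation, PCR and Illumina NextSeq500 sequencing followed.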

A further assay deals with ELF1 (Homo sapiens, UniProt P32519 1-619). The method in brief: as §1
The next assay has as its target SPIB (Homo sapiens, UniProt Q01892 1-262). The method in brief: as §1
For a further assay, the target named is T2, SPIC (Homo sapiens, UniProt Q8N5J4 1-248).
T2 sequence: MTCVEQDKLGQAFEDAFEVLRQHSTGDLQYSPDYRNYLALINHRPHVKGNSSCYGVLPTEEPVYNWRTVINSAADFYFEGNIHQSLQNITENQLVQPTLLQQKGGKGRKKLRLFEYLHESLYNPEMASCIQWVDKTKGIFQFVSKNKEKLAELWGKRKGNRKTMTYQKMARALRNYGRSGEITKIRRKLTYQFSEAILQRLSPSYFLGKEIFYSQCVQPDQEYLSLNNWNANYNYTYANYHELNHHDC
The method in brief: as §1

A further assay addresses ETV1 (Homo sapiens, UniProt P50549 1-477). Put shortly:
as §1

The target of a further assay is T3, ERF (Homo sapiens, UniProt P50548 1-548).
T3 sequence: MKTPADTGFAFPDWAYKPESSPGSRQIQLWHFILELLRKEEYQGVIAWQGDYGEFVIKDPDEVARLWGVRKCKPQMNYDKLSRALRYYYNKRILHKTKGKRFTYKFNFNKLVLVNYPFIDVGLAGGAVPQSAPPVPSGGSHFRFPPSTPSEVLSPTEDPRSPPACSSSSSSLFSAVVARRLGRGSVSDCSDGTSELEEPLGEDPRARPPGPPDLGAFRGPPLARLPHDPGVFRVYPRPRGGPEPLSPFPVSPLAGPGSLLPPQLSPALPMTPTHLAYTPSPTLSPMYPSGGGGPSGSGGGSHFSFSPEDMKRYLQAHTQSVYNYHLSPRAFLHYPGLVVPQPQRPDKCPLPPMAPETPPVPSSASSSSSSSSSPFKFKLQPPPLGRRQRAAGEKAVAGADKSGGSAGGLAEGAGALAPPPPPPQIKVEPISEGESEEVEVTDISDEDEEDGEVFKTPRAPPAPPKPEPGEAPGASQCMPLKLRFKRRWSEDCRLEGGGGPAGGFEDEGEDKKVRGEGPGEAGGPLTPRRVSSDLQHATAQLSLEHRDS
The method in brief:
as §1

Another assay concerns the target T4, ETV3L (Homo sapiens, UniProt Q6ZN32 1-361).
T4 sequence: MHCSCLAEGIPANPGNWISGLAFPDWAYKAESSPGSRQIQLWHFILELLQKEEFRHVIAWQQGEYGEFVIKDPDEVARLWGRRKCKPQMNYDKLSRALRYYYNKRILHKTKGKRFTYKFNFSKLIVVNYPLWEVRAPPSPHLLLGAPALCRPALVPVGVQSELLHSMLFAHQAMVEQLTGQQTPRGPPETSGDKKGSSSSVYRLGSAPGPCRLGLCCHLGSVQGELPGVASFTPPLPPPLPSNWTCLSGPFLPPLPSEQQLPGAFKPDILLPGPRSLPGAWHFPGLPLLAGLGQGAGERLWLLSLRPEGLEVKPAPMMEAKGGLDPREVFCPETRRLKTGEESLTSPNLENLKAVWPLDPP
Put shortly: as §1

For the next assay, the target named is T5, ETS2 (Homo sapiens, UniProt P15036 1-469).
T5 sequence: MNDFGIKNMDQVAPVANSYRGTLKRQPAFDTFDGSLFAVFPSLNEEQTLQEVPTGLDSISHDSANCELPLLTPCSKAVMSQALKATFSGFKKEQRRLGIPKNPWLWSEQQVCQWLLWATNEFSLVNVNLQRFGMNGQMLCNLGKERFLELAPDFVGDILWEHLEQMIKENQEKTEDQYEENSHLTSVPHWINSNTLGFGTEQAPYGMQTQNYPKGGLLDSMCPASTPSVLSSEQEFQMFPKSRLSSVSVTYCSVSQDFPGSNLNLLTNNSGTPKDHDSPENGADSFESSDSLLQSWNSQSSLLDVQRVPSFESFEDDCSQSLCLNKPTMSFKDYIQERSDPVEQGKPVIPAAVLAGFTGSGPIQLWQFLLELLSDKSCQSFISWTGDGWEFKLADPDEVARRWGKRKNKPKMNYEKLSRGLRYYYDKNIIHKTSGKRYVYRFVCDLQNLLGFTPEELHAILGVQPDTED
The method in brief: as §1

The target of another assay is T6, SPDEF (Homo sapiens, UniProt O95238 1-335).
T6 sequence: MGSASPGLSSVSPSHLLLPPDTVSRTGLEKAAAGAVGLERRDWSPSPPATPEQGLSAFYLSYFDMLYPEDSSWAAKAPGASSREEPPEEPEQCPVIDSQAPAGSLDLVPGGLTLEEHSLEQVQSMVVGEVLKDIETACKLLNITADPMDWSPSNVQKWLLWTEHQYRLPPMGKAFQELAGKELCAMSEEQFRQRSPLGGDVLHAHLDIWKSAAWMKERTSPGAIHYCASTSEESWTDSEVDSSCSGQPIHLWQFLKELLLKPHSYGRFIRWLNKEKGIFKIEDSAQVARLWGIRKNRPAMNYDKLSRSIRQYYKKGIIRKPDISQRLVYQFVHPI
Put shortly:
as §1

The next assay addresses T7, ETV3 (Homo sapiens, UniProt P41162-2 1-143).
T7 sequence: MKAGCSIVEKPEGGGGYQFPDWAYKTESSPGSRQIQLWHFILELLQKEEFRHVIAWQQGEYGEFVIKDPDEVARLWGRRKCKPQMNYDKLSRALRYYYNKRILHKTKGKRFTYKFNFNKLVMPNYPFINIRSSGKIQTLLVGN
Put shortly: as §1

A further assay concerns the target ETV6 (Homo sapiens, UniProt P41212 1-452). Put shortly:
as §1

In another assay the target is T8, ERG (Homo sapiens, UniProt P11308 1-479).
T8 sequence: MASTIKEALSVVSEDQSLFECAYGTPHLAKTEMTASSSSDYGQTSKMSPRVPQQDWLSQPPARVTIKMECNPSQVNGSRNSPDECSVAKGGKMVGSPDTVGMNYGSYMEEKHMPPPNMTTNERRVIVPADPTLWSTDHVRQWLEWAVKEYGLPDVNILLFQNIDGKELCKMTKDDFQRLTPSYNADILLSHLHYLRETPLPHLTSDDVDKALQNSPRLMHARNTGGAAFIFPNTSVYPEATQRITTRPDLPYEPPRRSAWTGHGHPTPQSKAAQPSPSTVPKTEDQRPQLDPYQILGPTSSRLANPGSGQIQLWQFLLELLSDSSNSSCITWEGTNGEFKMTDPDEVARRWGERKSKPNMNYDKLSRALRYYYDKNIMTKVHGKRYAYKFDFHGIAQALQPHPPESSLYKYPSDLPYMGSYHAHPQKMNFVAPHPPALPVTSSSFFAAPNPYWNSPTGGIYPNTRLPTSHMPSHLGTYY
The method in brief: as §1

Another assay addresses ELF4 (Homo sapiens, UniProt Q99607 1-663). The method in brief:
as §1

The target in the next assay is T9, ELK4 (Homo sapiens, UniProt P28324-2 1-405).
T9 sequence: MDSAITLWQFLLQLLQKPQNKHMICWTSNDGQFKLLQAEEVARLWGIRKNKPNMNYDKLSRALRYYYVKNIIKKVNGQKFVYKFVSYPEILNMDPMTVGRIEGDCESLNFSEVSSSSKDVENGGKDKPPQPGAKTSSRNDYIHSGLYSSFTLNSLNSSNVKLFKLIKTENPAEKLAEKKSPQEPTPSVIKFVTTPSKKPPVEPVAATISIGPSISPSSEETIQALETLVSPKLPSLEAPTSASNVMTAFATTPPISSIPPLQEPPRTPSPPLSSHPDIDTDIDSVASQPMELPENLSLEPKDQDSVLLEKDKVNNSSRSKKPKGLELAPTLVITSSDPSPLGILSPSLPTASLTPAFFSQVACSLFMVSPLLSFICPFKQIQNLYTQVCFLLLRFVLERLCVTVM
The method in brief: as §1

The target of a further assay is T10, ELF3 (Homo sapiens, UniProt P78545 1-371).
T10 sequence: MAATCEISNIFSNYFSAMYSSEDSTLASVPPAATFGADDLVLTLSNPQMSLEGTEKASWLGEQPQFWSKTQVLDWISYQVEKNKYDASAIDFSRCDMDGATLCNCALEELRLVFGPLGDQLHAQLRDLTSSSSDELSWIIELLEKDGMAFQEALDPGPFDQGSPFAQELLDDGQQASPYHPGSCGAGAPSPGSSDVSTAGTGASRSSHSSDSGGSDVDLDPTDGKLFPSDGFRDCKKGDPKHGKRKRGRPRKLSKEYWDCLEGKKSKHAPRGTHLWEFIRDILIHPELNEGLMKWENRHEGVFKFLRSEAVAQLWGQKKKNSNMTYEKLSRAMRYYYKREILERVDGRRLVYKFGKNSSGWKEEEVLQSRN
The method in brief: as §1

A further assay concerns the target T11, ETV7 (Homo sapiens, UniProt Q9Y603 1-341).
T11 sequence: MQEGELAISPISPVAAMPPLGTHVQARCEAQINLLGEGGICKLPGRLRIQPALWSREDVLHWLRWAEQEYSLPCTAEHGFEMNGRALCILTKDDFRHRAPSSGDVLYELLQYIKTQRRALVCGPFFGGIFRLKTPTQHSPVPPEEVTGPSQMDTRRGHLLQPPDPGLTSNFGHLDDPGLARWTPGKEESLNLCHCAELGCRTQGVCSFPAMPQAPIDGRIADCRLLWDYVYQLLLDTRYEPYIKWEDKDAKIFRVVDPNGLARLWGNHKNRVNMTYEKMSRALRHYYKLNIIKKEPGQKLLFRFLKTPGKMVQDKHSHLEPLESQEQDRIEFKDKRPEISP
The method in brief:
as §1

ETV1, sequence (P50549 whole entry): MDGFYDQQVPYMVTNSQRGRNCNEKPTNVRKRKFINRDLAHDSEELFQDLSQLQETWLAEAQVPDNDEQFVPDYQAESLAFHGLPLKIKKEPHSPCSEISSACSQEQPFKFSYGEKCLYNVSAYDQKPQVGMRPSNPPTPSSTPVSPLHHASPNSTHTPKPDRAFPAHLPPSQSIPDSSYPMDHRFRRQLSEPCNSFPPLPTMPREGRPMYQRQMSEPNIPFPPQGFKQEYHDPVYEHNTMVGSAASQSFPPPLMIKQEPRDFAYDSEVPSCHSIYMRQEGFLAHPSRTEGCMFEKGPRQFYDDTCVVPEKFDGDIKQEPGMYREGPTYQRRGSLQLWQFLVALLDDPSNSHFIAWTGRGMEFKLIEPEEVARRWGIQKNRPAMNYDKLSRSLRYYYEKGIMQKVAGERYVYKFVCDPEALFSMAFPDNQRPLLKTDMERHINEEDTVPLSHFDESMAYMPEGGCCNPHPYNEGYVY
ETV6, sequence (P41212 whole entry): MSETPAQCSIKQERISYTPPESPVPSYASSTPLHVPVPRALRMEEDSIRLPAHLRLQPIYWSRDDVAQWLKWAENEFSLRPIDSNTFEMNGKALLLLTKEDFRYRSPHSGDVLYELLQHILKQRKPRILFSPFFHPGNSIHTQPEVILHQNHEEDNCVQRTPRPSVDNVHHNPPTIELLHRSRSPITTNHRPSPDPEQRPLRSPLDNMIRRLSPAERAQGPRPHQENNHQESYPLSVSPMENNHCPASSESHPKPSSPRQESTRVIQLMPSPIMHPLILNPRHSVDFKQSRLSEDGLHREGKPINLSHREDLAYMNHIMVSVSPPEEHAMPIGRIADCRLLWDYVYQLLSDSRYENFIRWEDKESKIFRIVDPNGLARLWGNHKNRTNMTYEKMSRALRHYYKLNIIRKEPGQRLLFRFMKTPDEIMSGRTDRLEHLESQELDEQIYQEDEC
SPIB, sequence (Q01892 whole entry): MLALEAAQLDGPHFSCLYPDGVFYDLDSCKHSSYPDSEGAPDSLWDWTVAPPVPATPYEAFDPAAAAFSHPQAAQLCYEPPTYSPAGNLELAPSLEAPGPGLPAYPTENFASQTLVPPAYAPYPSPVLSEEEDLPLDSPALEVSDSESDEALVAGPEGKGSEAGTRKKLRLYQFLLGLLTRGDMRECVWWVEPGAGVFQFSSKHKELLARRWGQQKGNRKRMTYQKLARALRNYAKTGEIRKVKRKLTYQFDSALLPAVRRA
ELF4, sequence (Q99607 whole entry): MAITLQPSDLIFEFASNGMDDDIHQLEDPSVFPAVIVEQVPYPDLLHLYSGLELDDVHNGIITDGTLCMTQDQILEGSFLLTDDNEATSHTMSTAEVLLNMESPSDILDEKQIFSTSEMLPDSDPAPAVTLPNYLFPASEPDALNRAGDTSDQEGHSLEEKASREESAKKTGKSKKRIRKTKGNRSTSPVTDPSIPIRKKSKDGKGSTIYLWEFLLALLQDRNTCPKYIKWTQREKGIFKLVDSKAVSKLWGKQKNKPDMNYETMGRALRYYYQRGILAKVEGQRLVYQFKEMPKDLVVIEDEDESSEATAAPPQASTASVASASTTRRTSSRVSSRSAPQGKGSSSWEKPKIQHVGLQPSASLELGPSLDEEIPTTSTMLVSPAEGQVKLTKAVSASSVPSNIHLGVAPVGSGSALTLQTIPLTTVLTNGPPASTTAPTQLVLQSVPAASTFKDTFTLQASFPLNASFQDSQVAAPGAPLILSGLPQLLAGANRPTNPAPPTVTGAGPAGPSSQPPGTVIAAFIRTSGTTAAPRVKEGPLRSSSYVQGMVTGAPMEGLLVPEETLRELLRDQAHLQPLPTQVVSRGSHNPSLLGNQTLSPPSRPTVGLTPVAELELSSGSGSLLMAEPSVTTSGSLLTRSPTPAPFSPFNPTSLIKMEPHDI
ELF1, sequence (P32519 whole entry): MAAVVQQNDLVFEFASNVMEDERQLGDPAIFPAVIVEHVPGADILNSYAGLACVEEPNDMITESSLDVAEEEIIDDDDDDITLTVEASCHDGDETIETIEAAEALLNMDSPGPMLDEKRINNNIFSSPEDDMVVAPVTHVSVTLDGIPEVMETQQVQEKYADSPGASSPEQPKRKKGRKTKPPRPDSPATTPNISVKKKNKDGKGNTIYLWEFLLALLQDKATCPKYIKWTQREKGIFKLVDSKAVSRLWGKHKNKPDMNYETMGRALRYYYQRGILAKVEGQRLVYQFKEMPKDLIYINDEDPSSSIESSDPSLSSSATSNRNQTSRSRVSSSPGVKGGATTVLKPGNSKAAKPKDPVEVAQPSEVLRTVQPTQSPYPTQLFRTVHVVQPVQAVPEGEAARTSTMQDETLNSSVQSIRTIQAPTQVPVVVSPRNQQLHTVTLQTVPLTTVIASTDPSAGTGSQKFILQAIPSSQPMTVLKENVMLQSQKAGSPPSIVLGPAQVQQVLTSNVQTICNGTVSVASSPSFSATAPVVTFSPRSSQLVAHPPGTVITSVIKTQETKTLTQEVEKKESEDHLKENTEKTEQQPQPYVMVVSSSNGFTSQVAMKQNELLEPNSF

Consider GATCAA, for which the binding signal in the assay with GABPA was 1.16 fold enrichment (6-mer frequency, TF over GST control); in the assay with ELF1, 1.04 fold enrichment (6-mer frequency, TF over GST control); in the assay with SPIB, 1.03 fold enrichment (6-mer frequency, TF over GST control); with SPIC it was 1.05 fold enrichment (6-mer frequency, TF over GST control); with ETV1 it was 1.04 fold enrichment (6-mer frequency, TF over GST control); with ERF, 1.02 fold enrichment (6-mer frequency, TF over GST control). Besides, the binding signal was 1.1 fold enrichment (6-mer frequency, TF over GST control) in the assay with ETV3L; 1.04 fold enrichment (6-mer frequency, TF over GST control) with ETS2; 1.05 fold enrichment (6-mer frequency, TF over GST control) with SPDEF; 1.01 fold enrichment (6-mer frequency, TF over GST control) with ETV3; 1.07 fold enrichment (6-mer frequency, TF over GST control) with ETV6.
Regarding TCGAGC, the binding signal in the assay with ERG was 1.03 fold enrichment (6-mer frequency, TF over GST control); with SPIB it was 1.1 fold enrichment (6-mer frequency, TF over GST control); in the assay with SPIC it was 1.04 fold enrichment (6-mer frequency, TF over GST control); in the assay with ELF4 it was 1.03 fold enrichment (6-mer frequency, TF over GST control); in the assay with ELK4, 1.11 fold enrichment (6-mer frequency, TF over GST control); with ELF3 it was 1 fold enrichment (6-mer frequency, TF over GST control). Moreover, the binding signal with ETV1 was 1.08 fold enrichment (6-mer frequency, TF over GST control); with ERF, 1.03 fold enrichment (6-mer frequency, TF over GST control); with ETV3L it was 1.15 fold enrichment (6-mer frequency, TF over GST control); with SPDEF, 1.08 fold enrichment (6-mer frequency, TF over GST control); with ETV7, 1.09 fold enrichment (6-mer frequency, TF over GST control); in the assay with ETV3 it was 1.03 fold enrichment (6-mer frequency, TF over GST control). Further, the binding signal with ETV6 is 1.02 fold enrichment (6-mer frequency, TF over GST control).
